Out of some 5,500 compounds screened, about 2,000 (36%) were called active. Inconclusive results (about 18%) are left out. No stated cut-off is given here; in the data, active means normalized growth mostly below about 0.91 (no sharp cut-off); inconclusive means no clear call, values can overlap the other calls; inactive means mostly above about 0.92. Some of the results follow.
Experiment: chemical genetic growth profiling, strain panel (AID 1159580);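 further: tested at 20 µM; growth read once vehicle control cultures reached saturation at 30 °C; 1 = growth at the plate median or of vehicle wells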
Settings: S. cerevisiae deletion strains, growth OD
[1] = locus YAR019C, strain CDC15, stronger effect = lower value
[2] = locus YBL105C, strain PKC1, stronger effect = lower value
[3] = locus YBR135W, strain CKS1, stronger effect = lower value
[4] = locus YBR136W, strain MEC1, stronger effect = lower value
[5] = locus YBR160W, strain CDC28, stronger effect = lower value
[6] = locus YDL017W, strain CDC7, stronger effect = lower value
[7] = locus YDL028C, strain MPS1, stronger effect = lower value
[8] = locus YDL101C, strain DUN1, stronger effect = lower value
[9] = locus YDL108W, strain KIN28, stronger effect = lower value
[10] = locus YDL132W, strain cdc53, stronger effect = lower value
[11] = locus YDL214C, strain PRR2, stronger effect = lower value
[12] = locus YDR052C, strain DBF4, stronger effect = lower value
[13] = locus YDR054C, strain cdc34, stronger effect = lower value
[14] = locus YDR226W, strain ADK1, stronger effect = lower value
[15] = locus YDR477W, strain SNF1, stronger effect = lower value
[16] = locus YER123W, strain YCK3, stronger effect = lower value
[17] = locus YER133W, strain GLC7, stronger effect = lower value
[18] = locus YFL009W, strain cdc4, stronger effect = lower value
[19] = locus YFL029C, strain CAK1, stronger effect = lower value
[20] = locus YFR003C, strain YPI1, stronger effect = lower value
[21] = locus YFR019W, strain FAB1, stronger effect = lower value
[22] = locus YFR028C, strain CDC14, stronger effect = lower value
[23] = locus YGR040W, strain KSS1, stronger effect = lower value
[24] = locus YGR052W, strain FMP48, stronger effect = lower value
[25] = locus YGR092W, strain DBF2, stronger effect = lower value
[26] = locus YHR030C, strain SLT2, stronger effect = lower value
[27] = locus YHR079C, strain IRE1, stronger effect = lower value
[28] = locus YHR082C, strain KSP1, stronger effect = lower value
[29] = locus YHR205W, strain SCH9, stronger effect = lower value
[30] = locus YIL147C, strain SLN1, stronger effect = lower value
[31] = locus YJL095W, strain BCK1, stronger effect = lower value
[32] = locus YJL128C, strain PBS2, stronger effect = lower value
[33] = locus YJL157C, strain FAR1, stronger effect = lower value
[34] = locus YJR016C, strain ILV3, stronger effect = lower value
[35] = locus YJR066W, strain TOR1 (second series), stronger effect = lower value
[36] = locus YJR066W, strain TOR1, stronger effect = lower value
[37] = locus YKL048C, strain ELM1, stronger effect = lower value
[38] = locus YKL067W, strain YNK1, stronger effect = lower value
[39] = locus YKL101W, strain HSL1, stronger effect = lower value
[40] = locus YKL193C, strain SDS22, stronger effect = lower value
[41] = locus YKL203C, strain TOR2, stronger effect = lower value
[42] = locus YLR113W, strain HOG1, stronger effect = lower value
[43] = locus YLR133W, strain CKI1, stronger effect = lower value
[44] = locus YLR403W, strain SFP1, stronger effect = lower value
[45] = locus YML070W, strain DAK1, stronger effect = lower value
[46] = locus YMR001C, strain CDC5, stronger effect = lower value
[47] = locus YMR205C, strain PFK2 (second series), stronger effect = lower value
[48] = locus YMR277W, strain FCP1, stronger effect = lower value
[49] = locus YNL006W, strain LST8, stronger effect = lower value
[50] = locus YNL020C, strain ARK1, stronger effect = lower value
[51] = locus YNL161W, strain CBK1, stronger effect = lower value
[52] = locus YNL183C, strain NPR1, stronger effect = lower value
[53] = locus YNL207W, strain RIO2, stronger effect = lower value
[54] = locus YNL222W, strain SSU72, stronger effect = lower value
[55] = locus YNL307C, strain MCK1 (second series), stronger effect = lower value
[56] = locus YOL078W, strain AVO1, stronger effect = lower value
[57] = locus YOL136C, strain PFK27, stronger effect = lower value
[58] = locus YOR061W, strain CKA2, stronger effect = lower value
[59] = locus YOR119C, strain RIO1, stronger effect = lower value
[60] = locus YOR231W, strain MKK1, stronger effect = lower value
[61] = locus YOR329C, strain SCD5, stronger effect = lower value
[62] = locus YPL031C, strain PHO85, stronger effect = lower value
[63] = locus YPL153C, strain RAD53, stronger effect = lower value
[64] = locus YPL204W, strain HRR25, stronger effect = lower value
[65] = locus YPL209C, strain IPL1, stronger effect = lower value
[66] = locus YPL256C, strain CLN2, stronger effect = lower value
[67] = locus YPR025C, strain CCL1, stronger effect = lower value
[68] = locus YPR106W, strain ISR1, stronger effect = lower value
[69] = locus YPR111W, strain DBF20, stronger effect = lower value
[70] = strain NNK1, stronger effect = lower value
[71] = strain TSCII, stronger effect = lower value

Measured: normalized growth

Fc1cccc(Cl)c1CSc1n[nH]c(-c2cc(C(F)(F)F)cc(C(F)(F)F)c2)n1
active: [26] 0.372 | [42] 0.773 | [66] 0.811
inactive: [1] 0.973 | [2] 0.981 | [3] 0.981 | [4] 0.982 | [5] 0.977 | [6] 0.987 | [7] 0.961 | [8] 0.986 | [9] 0.97 | [10] 0.975 | [11] 0.916 | [12] 0.994 | [13] 0.973 | [14] 0.971 | [15] 0.891 | [16] 0.918 | [17] 0.939 | [18] 0.961 | [19] 0.973 | [20] 0.977 | [21] 0.913 | [22] 0.973 | [23] 0.898 | [24] 0.925 | [25] 0.914 | [27] 0.836 | [28] 0.871 | [29] 0.821 | [30] 0.98 | [31] 0.79 | [32] 0.957 | [33] 0.926 | [34] 0.981 | [35] 0.918 | [36] 0.873 | [37] 0.974 | [38] 0.916 | [39] 0.889 | [40] 0.975 | [41] 1.01 | [43] 0.902 | [44] 0.926 | [45] 0.907 | [46] 0.97 | [47] 0.937 | [48] 0.959 | [49] 0.983 | [50] 0.905 | [51] 0.976 | [52] 0.933 | [53] 0.978 | [54] 0.965 | [55] 0.744 | [56] 0.976 | [57] 0.878 | [58] 0.911 | [59] 0.943 | [60] 0.846 | [61] 0.983 | [62] 0.896 | [63] 0.894 | [64] 0.868 | [65] 0.979 | [67] 0.981 | [68] 0.97 | [69] 0.945 | [70] 0.96 | [71] 0.972

Clc1cc(Cl)cc(-c2nc(SCc3ccc(Cl)cc3Cl)n[nH]2)c1
inactive: [1] 0.991 | [2] 0.99 | [3] 0.982 | [4] 0.998 | [5] 0.991 | [6] 0.987 | [7] 0.995 | [8] 1 | [9] 0.986 | [10] 0.981 | [11] 0.913 | [12] 0.998 | [13] 0.984 | [14] 0.992 | [15] 0.938 | [16] 0.908 | [17] 0.968 | [18] 0.981 | [19] 0.995 | [20] 0.995 | [21] 0.901 | [22] 1 | [23] 0.964 | [24] 0.937 | [25] 0.839 | [27] 0.845 | [28] 0.911 | [29] 0.829 | [30] 0.992 | [31] 0.81 | [32] 0.964 | [33] 0.942 | [34] 0.987 | [35] 0.98 | [36] 0.893 | [37] 0.964 | [38] 0.882 | [39] 0.891 | [40] 0.985 | [41] 1.05 | [43] 0.924 | [44] 0.963 | [45] 0.92 | [46] 0.988 | [47] 0.927 | [48] 0.983 | [49] 0.965 | [50] 0.914 | [51] 0.991 | [52] 0.916 | [53] 0.983 | [54] 0.987 | [55] 0.864 | [56] 0.985 | [57] 0.893 | [58] 0.756 | [59] 0.956 | [60] 0.873 | [61] 0.986 | [62] 0.927 | [63] 0.889 | [64] 0.915 | [65] 0.985 | [67] 0.98 | [68] 0.981 | [69] 0.948 | [70] 0.981 | [71] 0.993
active: [26] 0.356 | [42] 0.772 | [66] 0.835

CSc1n[nH]c(-c2cc(C(F)(F)F)cc(C(F)(F)F)c2)n1
active: [26] 0.671 | [42] 0.615 | [66] 0.709
inactive: [1] 0.939 | [2] 0.952 | [3] 0.946 | [4] 0.948 | [5] 0.939 | [6] 0.955 | [7] 0.939 | [8] 0.973 | [9] 0.918 | [10] 0.955 | [11] 0.892 | [12] 0.977 | [13] 0.938 | [14] 0.942 | [15] 0.895 | [16] 0.892 | [17] 0.935 | [18] 0.92 | [19] 0.918 | [20] 0.953 | [21] 0.979 | [22] 0.936 | [23] 0.893 | [24] 0.92 | [25] 0.894 | [27] 0.82 | [28] 0.914 | [29] 0.785 | [30] 0.941 | [31] 0.791 | [32] 0.859 | [33] 0.938 | [34] 0.947 | [35] 0.939 | [36] 0.859 | [37] 0.904 | [38] 0.887 | [39] 0.853 | [40] 0.939 | [41] 1 | [43] 0.904 | [44] 0.927 | [45] 0.878 | [46] 0.937 | [47] 0.925 | [48] 0.921 | [49] 0.945 | [50] 0.897 | [51] 0.948 | [52] 0.868 | [53] 0.947 | [54] 0.927 | [55] 0.856 | [56] 0.953 | [57] 0.84 | [58] 0.937 | [59] 0.942 | [60] 0.776 | [61] 0.95 | [62] 0.885 | [63] 0.887 | [64] 0.864 | [65] 0.952 | [67] 0.946 | [68] 0.929 | [69] 0.952 | [70] 0.917 | [71] 0.937

Cc1noc(C)c1-c1nc(-c2cc(C(F)(F)F)cc(C(F)(F)F)c2)no1
inactive: locus YAL013W, strain DEP1, stronger effect = lower value 1.02 | locus YBR229C, strain ROT2, stronger effect = lower value 1.01 | locus YCL061C, strain MRC1, stronger effect = lower value 0.992 | [8] 1.02 | locus YDL134C, strain PPH21, stronger effect = lower value 1.01 | locus YDR150W, strain NUM1, stronger effect = lower value 0.983 | locus YEL061C, strain CIN8, stronger effect = lower value 1.01 | locus YGR078C, strain PAC10, stronger effect = lower value 1.01 | [26] 1.03 | locus YHR087W, strain rtc3, stronger effect = lower value 1 | locus YJL187C, strain SWE1, stronger effect = lower value 1 | locus YJR043C, strain POL32, stronger effect = lower value 1 | locus YJR075W, strain HOC1, stronger effect = lower value 0.999 | locus YLR039C, strain RIC1, stronger effect = lower value 1.06 | locus YLR058C, strain SHM2 (second series), stronger effect = lower value 0.993 | locus YLR085C, strain ARP6, stronger effect = lower value 1.03 | locus YLR262C, strain YPT6, stronger effect = lower value 1.03 | locus YML094W, strain GIM5, stronger effect = lower value 1.07 | locus YMR219W, strain ESC1, stronger effect = lower value 0.998 | locus YMR263W, strain SAP30, stronger effect = lower value 0.981 | locus YMR307W, strain GAS1, stronger effect = lower value 0.99 | locus YNL128W, strain TEP1, stronger effect = lower value 1.02 | locus YNL153C, strain GIM3, stronger effect = lower value 1 | locus YNL298W, strain CLA4 (second series), stronger effect = lower value 1 | locus YNL322C, strain KRE1, stronger effect = lower value 1.01 | locus YNR030W, strain Alg12, stronger effect = lower value 1.03 | locus YPL055C, strain LGE1, stronger effect = lower value 1.05 | locus YPL241C, strain CIN2, stronger effect = lower value 1.01 | locus YPR135W, strain CTF4, stronger effect = lower value 1.07

Reference: PubChem BioAssay AID1159580 (chemical genetic matrix, 2015)
